# FEN1 inh – qHTS Assay for the Inhibitors of Human Flap endonuclease 1 (FEN1). P39748. Recombinant FEN1 flap cleavage, fluorescence, 15 min. Potency, µM (top dose mostly 114 µM), for the others: at the top dose activity change, negative = inhibition, actives largely listed as inhibitors. 390,000 tested, 0.35% active; note: % is set by controls: 0 for no effect and ±100 for the full control effect; nearly all actives have a fitted effect of over 65% in size
#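 Concentration–response screening of FEN1 (10 nM): 15 min compound preincubation at room temperature, reaction started with 50 nM substrate and read at 0 and 15 min. Corrected, normalized data were fitted by a four-parameter Hill equation.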
# Pol kappa inh – qHTS for Inhibitors of Polymerase Kappa. DNA polymerase kappa (Homo sapiens), Q9UBT6. purified Pol kappa, fluorescent DNA synthesis assay, 10 min. Potency, µM (highest dose often 107 µM), without a hit: top-dose activity, negative = inhibition, actives largely listed as inhibitors. 400,000 tested, 0.53% active. AID 588579, 2011; note: % is set by controls: 0 for no effect and ±100 for the full control effect
#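 Inhibition of 10 nM Pol kappa is measured by a fluorescent read-out at 0 and 10 min following addition of 50 nM substrate (final), with a 15-min room-temperature compound preincubation.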
# WRN helicase inh – qHTS for Inhibitors of WRN Helicase; 360,000 tested, 0.46% active; AID 651768, 2012; Bifunctional 3'-5' exonuclease/ATP-dependent helicase WRN (Homo sapiens), Q14191; WRN helicase unwinding, fluorescent forked duplex, kinetic; Potency, µM (series often up to 114 µM), for the others: at the highest dose activity change, negative = inhibition, actives largely listed as inhibitors; note: % is set by controls: 0 for no effect and ±100 for the full control effect; nearly all actives have a fitted effect of over 55% in size
#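 Kinetic red-fluorescence monitoring (525/598 nm) tracks WRN helicase activity after 100 nM fluorophore-quencher forked duplex and 2 mM ATP are added to 20 nM enzyme pretreated 15 min at room temperature with compound.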
# POLH inh – qHTS for Inhibitors of Polymerase Eta; 390,000 tested, 1.2% active; Potency, µM (titrated, usually from 114 µM), without a hit: top-dose activity change, negative = inhibition, usual class: inhibitors; recombinant Pol eta, fluorescent DNA replication assay; note: % is set by controls: 0 for no effect and ±100 for the full control effect
#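 Fluorescent replication assay: 50 nM final substrate added after a 15 min room-temperature compound preincubation with 10 nM enzyme. Signal taken at 0 min and again at 10 min.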
# Pol beta inh – qHTS Assay for Inhibitors of DNA Polymerase Beta. P06746. Pol beta primer extension/strand displacement, fluorescence kinetic. Potency, µM (doses to about 114 µM), for inactives: at the highest dose activity change, negative = inhibition, most hits filed as inhibitors. 340,000 tested, 1.3% active; note: % is set by controls: 0 for no effect and ±100 for the full control effect
#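 Preincubation: enzyme (10 nM) with compound, 15 min, RT. Reaction: substrate added to 50 nM final. Reads: 0 and 10 min. Analysis: normalized, Hill fit.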
# POLI inh – qHTS for Inhibitors of Polymerase Iota | DNA polymerase iota (Homo sapiens), Q9UNA4 | Pol iota fluorescent replication assay, 10 min | Potency, µM (top dose mostly 115 µM), without a hit: at the top dose activity, negative = inhibition, hits mostly inhibitors | 390,000 tested, 1% active | AID 588590, 2011
#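 Fluorescent replication assay read twice, at 0 min and 10 min after adding 50 nM (final) substrate. Enzyme (10 nM) and compounds were first incubated 15 min at room temperature; enzyme-free buffer wells were negative controls.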
# An asterisk follows results filed as active; ? = inconclusive; . = no result shown; ! = a repeat was not active; [ ] = another dose, or the depositor's remark. Hits are enriched below; roughly 2.4% of the tested compounds scored in any of these assays. Calls come from the whole dose curve; as a rule, active = well fitted curve in the direction sought with a large enough effect; inconclusive = small, poorly fitted or top-dose-only effect, or another doubt; inactive = no such curve, though single readings can be large; an effect the other way counts as inactive or inconclusive. Potency is the fitted concentration of half-maximal effect.
SMILES,FEN1 inh,Pol kappa inh,WRN helicase inh,POLH inh,Pol beta inh,POLI inh
C=CCOc1ccc(/C=C2\C(=N)N3N=C(S(=O)(=O)CC)SC3=NC2=O)cc1OC,-3.8%,-4.0%,-9.7%[11.6 µM],39.8µM*,-2.6%,?
Cc1cc(=O)oc2cc(O)c(O)cc12,.,-6.4%[60.1 µM],.,.,.,.
Cc1cc(=O)n2nc(N3CCC(C(=O)Nc4ccc(C(C)C)cc4)CC3)sc2n1,1.8%,-0.9%,.,-11.9%,22.0%,-16.8%
COc1ccc(/C=C/c2cc[n+](C)c3ccccc23)cc1OC,44.7µM*,?,.,.,.,?
O=C(O)CCC(=O)N1CCc2cc(S(=O)(=O)N3CC=C(c4ccccc4)CC3)ccc21,-2.3%,?,-0.7%,?,22.4µM*,?
Cc1ccc2c(=O)c3ccccc3n(CCCN)c2c1C,.,7.94µM*!,.,.,.,.
COc1cccc2c(N/N=C/c3ccc(O)c(O)c3)cc(C)nc12,-13.1%,-30.6%,-3.6%,-8.8%,20µM*,?
COc1ccc(-c2cc(C(=O)Oc3ccc(Br)cc3)c3ccccc3n2)cc1,-3.6%,4.3%,.,-18.6%,25.3%,41.4%
CC(NS(=O)(=O)c1ccc(Cl)cc1)C(=O)NCc1ccco1 (stereo unspecified),-0.9%,-39.1%,-9.3%[57.1 µM],-9.0%,?,70.8µM*
COc1cccc(OCc2cc(/C=N/Nc3ccc(C(=O)O)cc3)ccc2OC)c1,-23.7%,-12.6%,-20.5%,50.1µM*,-2.9%,7.9%
O=C(c1nc2ccc(Cl)cn2c1CN1CCC(CO)CC1)N1CCc2ccccc2C1,5.8%,0.4%,-14.4%,-18.1%,7.3%,27.5%
O=C(O)c1ccccc1C(=O)Nc1nccs1,-11.7%,-5.9%,-1.2%,-0.4%,16.8%,20.4%
O=C(O)c1cc2nccc(-c3ccco3)n2n1,-24.6%,?,-5.0%[11.6 µM],17.8µM*,0.3%,?
COc1cc(CNC(C)c2ccccc2)cc(Br)c1OCc1ccccc1 (stereo unspecified),-18.8%,-4.9%,-2.1%,-9.1%,1.5%,18.3%
Cc1cccc(OCCn2c(-c3ccc(Cl)cc3)nc3ccccc3c2=O)c1C,4.5%,-5.5%,.,-3.5%,19.5%,7.2%
COc1ccc(C(=O)Nc2cccc(NC(=O)c3ccc(OC)c(OC)c3)n2)cc1OC,-4.9%,-15.6%,11.1%,-19.6%,22.4µM*,?
COc1ccc(OC)c(NC(=O)c2cn(CC(C)C)c(=O)c3cc(OC)c(OC)cc23)c1,-25.3%,-18.7%,.,-13.2%,5.7%,10.8%
COC(=O)c1cccc(NC(=O)CSc2nc(O)c(-c3ccccc3)c(=O)[nH]2)c1,10.0%,?,-7.5%[11.6 µM],25.1µM*,?,?
O=C(COC(=O)c1ccc(C(F)(F)F)cc1)NC(=O)C1CCCCC1,14.0%,-10.9%,.,.,.,-13.4%
O=C(CSc1nnc(-c2ccco2)n1CC1CCCO1)c1ccc(F)cc1 (stereo unspecified),-4.9%,-10.1%,79.4µM*,-2.1%,26.2%,?
CCCn1c2ccccc2c2nc3ccccc3nc21,?,-6.0%,0.0%[57.1 µM],-14.0%,?,15.0%
Cc1ccccc1CNC(=O)CN1CCSc2ccccc21,-3.0%,-9.1%[60.1 µM],.,-17.2%,1.8%,17.5%
Cc1cc(NS(=O)(=O)c2ccc(NC(=O)c3cnc4sccn4c3=O)cc2)nc(C)n1,13.4%,?,-11.8%[57.1 µM],8.91µM*,?,?
Cc1[nH]c2ccccc2c1C1=CC(=O)C=CC1=O,-15.2%,-10.9%,56.2µM*,?,.,?
COc1ccc2nc(C)cc(Nc3ccc(C(=O)O)cc3)c2c1,11.4%,-3.0%,1.2%,-4.5%,-2.9%,-4.9%
